# In PubChem BioAssay AID463173 (ICCB-Longwood Screening Facility, Harvard Medical School, 2010):
# The campaign covered roughly 52,000 compounds. About 4,300 (8.3%) were called active. This excerpt belongs to a sample that is enriched for actives. Values without a mark were called inactive. No stated cut-off is given here; in the data, active means survival mostly below about 52% (no sharp cut-off); inactive means mostly above about 56%.
# Tested on: DeltatarO mutant
# Assay: growth inhibition of S. aureus wild type versus tarO mutant, primary screen, teichoic acid synthesis inhibitors, RN4220, OD600 (AID 463173)
# Details: OD600, 18 h, active compounds read low, screened at 18.75 µg/mL (by protocol)
row,SMILES,survival
1,CCOc1ccccc1Oc1ncnc2c1oc1ccccc12,83%
2,CCc1cccc(Nc2c3c(nc4ncnn24)CCC3)c1,95%
3,Cc1cccc(N2CCN(C(=O)CN3C(=O)COc4ccc(S(=O)(=O)N5CCCC5)cc43)CC2C)c1 (stereo not drawn),77%
4,COc1ccc(N2CCN(C(=O)C3CCN(S(=O)(=O)Cc4ccccc4)CC3)CC2)cc1,78%
5,O=C(O)COCC(=O)Nc1ccc2c(c1)CCC2,103%
6,CCOC(=O)c1cccc(NC(=O)C(CC(C)C)N2Cc3ccccc3C2=O)c1 (stereo not drawn),128%
7,CN(C)c1ccc(C(=O)Nc2c(C(=O)NC(C)(C)C)oc3ccccc23)cc1,57%
8,CCOC(=O)c1ccc(NC(=O)Cc2coc3cc(C)cc(C)c23)cc1,60%
9,CC(C)(C)OC(=O)N1CCC(c2c(C(=O)N3CCN(c4ccccc4F)CC3)cnn2C(C)(C)C)CC1,68%
10,Cc1noc(-c2ccc(-c3noc(-c4cccc(F)c4)n3)cc2)n1,76%
11,CCCCNC(=O)Cn1c(=O)cc(C)c2c(C)nn(-c3ccc(CC)cc3)c21,55%
12,N#Cc1cc(C#N)c(SCC(N)=O)nc1N,72%
13,COc1ccccc1-c1cc(C(=O)N2CCCCC2C)no1 (stereo not drawn),11% (active)
14,CN(C(=O)c1cc2c(Cl)nc3ccccc3c2s1)c1cccc(C(F)(F)F)c1,72%
15,CC(=O)c1cc2c(cc1N/C(=N/S(=O)(=O)c1ccc(C)cc1)c1ccccc1)OCO2,74%
16,CCCCC(CC)Cn1c(Oc2ccccc2)nc2c1c(=O)n(C)c(=O)n2C (stereo not drawn),-15% (active)
17,COc1cccc2sc(NC(=O)c3ccc4c(c3)OCCO4)nc12,88%
18,COc1cc(S(=O)(=O)N2CCN(c3ccccc3F)CC2)c(OC)cc1Cl,87%
19,CCOc1ccc(N(CC)S(=O)(=O)N2CCCC(C(=O)Nc3ccc(NC(C)=O)cc3)C2)cc1 (stereo not drawn),84%
20,CN1CC(C(=O)O)CC1=O (stereo not drawn),83%
21,CC1=C(C(=O)OCC2CCCCC2)C(c2cccc(F)c2F)CC(=O)N1 (stereo not drawn),95%
22,CC(=O)c1ccc(N2CCN(S(=O)(=O)c3ccc4[nH]c5c(c4c3)CCCC5)CC2)cc1,64%
23,CCCCN(CCCC)S(=O)(=O)c1ccc(NC(=O)c2c(-c3ccccc3)noc2C)cc1,60%
24,CCOc1ccc(-c2cc3nc(C4CCN(C(=O)OC(C)(C)C)CC4)c(C(=O)Nc4cccc(Cl)c4C)cn3n2)cc1,81%

row,SMILES,survival
1,COc1ccc(CNC(=O)c2cc3cc(C)ccc3n2C)cc1,74%
2,Fc1ccc(-c2cn3cc(Cc4ccccc4Cl)sc3n2)cc1,42% (active)
3,COc1ccc(Br)cc1CNC(=O)C1CCCCN1S(=O)(=O)c1ccc(F)cc1 (stereo not drawn),81%
4,COc1ccc(NC(=O)c2nc(SCc3ccc(F)cc3)ncc2Cl)cc1,69%
5,O=C(Nc1ccc(Cl)cc1)N1CCN(c2ccc3nnc(-c4ccccc4)n3n2)CC1,72%
6,CC(=O)c1ccc(NC(=O)c2nc(-c3ccccc3)n(-c3ccccc3Cl)n2)cc1,64%
7,CC(C)(C)c1ccc(C(=O)NNc2ncnc3c2cnn3-c2ccccc2)cc1,115%
8,O=[N+]([O-])c1cc(-c2nc(-c3ccccc3)no2)ccc1NCc1cccnc1,47% (active)
9,CCOc1ccc(CNC(=O)CCc2c(C)nn(-c3ccc(N4CCOCC4)nn3)c2C)cc1,72%
10,CCn1c(CN2CCOCC2)nc2cc(NC(=O)c3cc(OC)c(OC)c(OC)c3)ccc21,89%
11,Cc1ccc(-n2nc(C(=O)N3CCCCC3)c(=O)n(C)c2=O)cc1,52% (active)
12,CCc1ccc(C(=O)Nc2cccc(-c3nc4cc(C(C)C)ccc4o3)c2)cc1,41% (active)
13,COc1ccc(-n2nc3c(N4CCC(C(=O)NCc5ccccc5C)CC4)nnc(C)c3c2C)cc1,90%
14,COc1cccc(CNC(=O)CCn2c(=O)c3cccn3c3ccc(F)cc32)c1OC,59%
15,C#CCn1c(C2CC(=O)N(c3ccc(OC)cc3)C2)nc2ccccc21 (stereo not drawn),78%
16,COc1ccc(NS(=O)(=O)c2ccc3c(c2)CCN3C(=O)CCC(=O)O)cc1Cl,93%
17,Nc1ccc(-c2ccc(N)cc2C(F)(F)F)c(C(F)(F)F)c1,91%
18,CCOc1ccccc1Nc1sc(C(=O)c2ccccc2)c(N)c1S(=O)(=O)c1ccc(C)cc1,92%
19,COC(=O)c1c(Oc2ccc(Br)cc2)nnc(-c2ccccc2)c1-c1ccccc1,85%
20,Cc1ccccc1OCC(=O)N(Cc1ccc(C(C)C)cc1)C1CCS(=O)(=O)C1 (stereo not drawn),31% (active)
21,COc1cc(-c2noc(-c3ccc(NCc4ccco4)c([N+](=O)[O-])c3)n2)cc(OC)c1OC,49% (active)
22,Cn1c(=O)c2c(-c3ccccc3)n3c(c2n(C)c1=O)C(c1ccco1)Nc1ccccc1-3 (stereo not drawn),77%
23,O=C1CSC2(C(=O)N(Cc3ccccc3F)c3ccccc32)N1c1cccc(C(F)(F)F)c1 (stereo not drawn),87%
24,CCc1ccc(CN(Cc2ccco2)c2cnc(S(C)(=O)=O)nc2C(=O)Nc2ccccc2Cl)cc1,101%

row,SMILES,survival
1,COc1ccc(C(=O)c2sc3nc(-c4ccc(F)cc4)ccc3c2N)cc1,81%
2,CC(=O)Nc1ccc(-n2cc3c(c2-c2ccc(C)cc2)c(=O)n(C)c(=O)n3C)cc1,92%
3,CCN(c1ccccc1)S(=O)(=O)c1nnc(NC(=O)C2CCCCC2)s1,48% (active)
4,Cc1sc2c(c1C)c(=O)n(CCc1ccccc1)c(=O)n2Cc1ccc(C(C)(C)C)cc1,87%
5,Cc1cccc(CNC(=O)c2ccc3oc(=O)n(Cc4ccccc4)c3c2)c1,76%
6,Cc1ccc(NC(=O)c2c(C)cc(C)nc2SCC(=O)Nc2ccc(Br)cc2)cc1,40% (active)
7,CCc1ccc(-n2c(CCC(=O)O)ccc2-c2ccc(F)cc2)cc1,29% (active)
8,CC(C)NC(=O)Nc1ccc2c(c1)N(C)C(=O)c1ccccc1S2,117%
9,COc1cc(NC(=O)C2CCN(c3nc4ccccc4nc3C(F)(F)F)CC2)cc(OC)c1,101%
10,COc1ccccc1C(=O)Nc1c(C(=O)N2CCN(c3ccc(F)cc3)CC2)oc2ccccc12,0% (active)
11,O=C(COc1ccc(Cl)cc1)OCc1cc(=O)n2nc(-c3cccs3)sc2n1,-4% (active)
12,CCOc1ccccc1N1CCN(S(=O)(=O)c2ccc(C3CCCCC3)cc2)CC1,50%
13,COc1ccc(-c2cc3ccc(O)c(CN4CCC(C)CC4)c3oc2=O)cc1,71%
14,COc1ccc(C(=O)NC(c2ccccc2Cl)c2cc(Cl)c3cccnc3c2O)cc1 (stereo not drawn),92%
15,COc1ccccc1NC(=O)Cn1nc(-c2ccc(C)cc2)c2c(c1=O)CCCC2,42%
16,COc1ccc(-c2cc(C(F)(F)F)nc(NCc3ccccc3)n2)cc1OC,42% (active)
17,O=C(NCc1ccc(F)cc1)C(=O)Nc1ccc2nc3n(c(=O)c2c1)CCCCC3,94%
18,Cn1c(C(=O)N2CCCC(C(=O)N3CCN(c4ccccc4)CC3)C2)cc2sccc21 (stereo not drawn),89%
19,Cc1cccc(COc2ccc(-c3cc(C(F)(F)F)n4nc(C)cc4n3)cc2)c1,9% (active)
20,COc1ccc(C(=O)NCCSc2ccccn2)cc1,78%
21,Cc1nc2c3ccccc3nc(NNC(=O)CCC(=O)O)n2n1,94%
22,COc1cc(CN(C(=O)c2ccc(C)cc2)c2ccccn2)cc(OC)c1OC,78%
23,O=C1Nc2nc(=O)nc3[nH]c(=O)nc(n23)N1,97%
24,CC(C)(C)C1CCc2nc(NC(=O)c3ccc([N+](=O)[O-])cc3)sc2C1 (stereo not drawn),95%

row,SMILES,survival
1,Cn1c(C(C(=O)NCC2CCCO2)N(Cc2ccc(F)cc2)C(=O)Cn2nnc3ccccc32)nc2ccccc21 (stereo not drawn),95%
2,CCN(c1cccc(C)c1)S(=O)(=O)c1ccc2[nH]cc(C(=O)NCCCOC)c(=O)c2c1,67%
3,Cc1ccc(-c2cc(C(=O)NCCc3ccccc3)c3ccccc3n2)cc1C,88%
4,CCN(CC)C(=O)c1sc(NC(=O)c2nc3ncccn3n2)c(C(=O)OC)c1C,137%
5,O=C(Nc1nc2ccc(F)cc2s1)c1nc(SCc2ccccc2F)ncc1Cl,48%
6,CCC(Cn1nnc2ccccc2c1=O)NC(=O)Nc1cc(C)cc(C)c1 (stereo not drawn),41% (active)
7,COc1ccc(Cl)cc1NC(=O)CN(c1cc(C)cc(C)c1)S(=O)(=O)c1c(C)n[nH]c1C,9% (active)
8,CC(=O)c1cc(-c2ccc(F)cc2)n(CCC(=O)NCc2ccc(C)cc2)c1C,73%
9,CCC(Sc1nc2ccccc2c2nc(CCn3c(C)nc4ccccc43)nn12)C(=O)Nc1ccc(F)cc1 (stereo not drawn),67%
10,COCCNS(=O)(=O)c1ccc(S(=O)(=O)N2CCCCC2)cc1,103%
11,CCc1cccc(C)c1NC(=O)C1CCN(S(=O)(=O)c2c(C)noc2/C=C/c2c(C)cc(C)cc2C)CC1,81%
12,COc1ccc(NC(=O)C2=C(C)Nc3nc(SCc4ccccc4)nn3C2c2cc(OC)ccc2OC)cc1 (stereo not drawn),78%
13,COc1ccc(OCC(=O)OCc2cc(=O)n3nc(C4CC4)sc3n2)cc1,61%
14,O=C(c1ccco1)N(Cc1cccs1)c1ccc(F)cc1,111%
15,Cc1cccc(-c2nc3c(cnn3-c3ccccc3)c(=O)n2-c2ccc(Cl)cc2)c1,56%
16,Cc1ccc(NC(c2nnc(-c3ccccc3)o2)c2ccccc2F)c(Cl)c1 (stereo not drawn),85%
17,Cc1ccnc(NC(=O)c2c(C)oc3ncn(CC(C)C)c(=O)c23)c1,92%
18,Cc1ccc(C)c(CN2C(=O)c3ccccc3S(=O)c3ccc(C(=O)N(C)Cc4ccccc4)cc32)c1 (stereo not drawn),78%
19,COc1ccc(CCNC(=O)c2nc(SCc3ccccc3F)ncc2Cl)cc1OC,64%
20,Cc1csc2nc(COC(=O)c3ccccc3NC(=O)c3ccc(F)cc3)cc(=O)n12,55%
21,CCOc1ccc(CNC(=O)CSc2c3c(nc4cc(Cl)ccc24)CCCC3)cc1,51%
